# ATXN2 expr inh: Primary qHTS for Inhibitors of ATXN expression. HEK-293 ATXN2-luciferase reporter, luminescence, 24 h. AID 1745845, 2022. 0.72% of 360,000 active. Potency, µM (series often up to 57 µM), without a hit: at the top dose activity change, negative = inhibition, hits mostly inhibitors; further: on the % scale 0 is the no-effect control and ±100 the full control effect; nearly all actives have a fitted effect of over 55% in size
#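 ATXN2-luciferase reporter cells (luciferase flanked by upstream and downstream ATXN2 gene portions) were treated 24 h at 37 °C with compounds at up to 57 uM. SteadyGlo luminescence gave expression; GF-AFC fluorescence gave viability.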
# RORg inh: qHTS for inhibitors of ROR gamma transcriptional activity. Nuclear receptor ROR-gamma (Mus musculus), P51450. Drosophila S2 Gal4-RORgamma UAS-luciferase reporter, 20 h. Potency, µM (doses to about 53.6 µM), for inactives: at the highest dose activity change, negative = inhibition, hits mostly inhibitors. 5.4% of 310,000 active; further: on the % scale 0 is the no-effect control and ±100 the full control effect; nearly all actives have a fitted effect of over 60% in size
# Target sequence (P51450 whole entry, looked up, the tested form may be a part): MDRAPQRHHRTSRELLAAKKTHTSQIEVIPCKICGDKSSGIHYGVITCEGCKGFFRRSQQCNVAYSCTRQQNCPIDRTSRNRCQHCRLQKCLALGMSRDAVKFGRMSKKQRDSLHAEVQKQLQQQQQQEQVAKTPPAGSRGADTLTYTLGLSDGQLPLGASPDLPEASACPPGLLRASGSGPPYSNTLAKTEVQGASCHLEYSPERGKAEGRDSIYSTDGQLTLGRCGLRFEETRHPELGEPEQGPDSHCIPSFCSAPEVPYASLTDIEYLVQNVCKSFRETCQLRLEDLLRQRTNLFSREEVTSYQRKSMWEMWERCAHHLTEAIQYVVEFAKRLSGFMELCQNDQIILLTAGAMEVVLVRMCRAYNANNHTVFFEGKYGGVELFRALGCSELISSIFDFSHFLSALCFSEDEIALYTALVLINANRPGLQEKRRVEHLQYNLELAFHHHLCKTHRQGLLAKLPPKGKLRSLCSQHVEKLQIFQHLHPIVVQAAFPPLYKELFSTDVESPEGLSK
#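 Stably transfected Drosophila Schneider cells are the test system, with ROR gamma fused to Gal4 and luciferase under UAS control; luminescence is read after 20 hr of 700 uM copper sulfate induction at ambient temperature.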
# S2 tox: Viability Counterscreen for Primary qHTS for Inhibitors of ATXN expression | S2 cells (HEK-293 line with an ATXN2-luciferase reporter) viability, CellTiter-Fluor protease fluorescence, 24 h | Potency, µM (series often up to 56.7 µM), hits mostly cytotoxic | 0.49% of 400,000 active | AID 651635, 2014; further: nearly all actives have a fitted effect of over 40% in size
# TGFb SMAD3 inh: qHTS for Inhibitors of TGF-b; Potency, µM (doses to about 46.1 µM), for inactives: at the top dose activity, negative = inhibition, actives largely listed as inhibitors; HepG2 CAGA-GFP TGF-b/SMAD3 reporter, GFP fluorescence, 18 h; TGF-beta stimulated, 500 pg/mL final; 1.2% of 410,000 active; further: on the % scale 0 is the no-effect control and ±100 the full control effect; nearly all actives have a fitted effect of over 65% in size
#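 Using HEPG2 CAGA-GFP reporter cells at 1000 cells/well, we pinned test compounds, stimulated with recombinant TGF-beta (500 pg/mL final) and measured total well GFP after 18 h.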
# VP16 counter: VP16 counterscreen qHTS for inhibitors of ROR gamma transcriptional activity. Drosophila S2 Gal4-VP16 UAS-luciferase, luminescence, 20 h. 3.5% of 310,000 active. Potency, µM (series often up to 53.6 µM), for the others: top-dose activity, negative = inhibition, actives largely listed as inhibitors. AID 2546, 2010;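 further: Gal4-VP16 expression switched on by copper sulfate through the metallothionein promoter; on the % scale 0 is the no-effect control and ±100 the full control effect; nearly all actives have a fitted effect of over 50% in size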
# HepG2 viability: qHTS for Inhibitors of TGF-b: Cytotox Counterscreen; AID 588856, 2011; HepG2 CAGA-GFP viability, ATP luminescence, 18 h; 0.76% of 410,000 active; Potency, µM (highest dose often 46.1 µM), without a hit: at the highest dose activity change, negative = cytotoxicity, usual class: cytotoxic
#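 HepG2 CAGA-GFP cells (1000/well, DMEM with 1% FBS) received compound, then TGF-beta at 500 pg/mL final, and were incubated 18 hours at 37 degrees C. Viability was read by CellTiter-Glo luminescence. Media-only wells were set as complete cell-killing and DMSO as no toxicity.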
# * = called active by the depositor; i = inactive; ? = inconclusive; nt = no result given. In the library only some 6.3% were active in any assay of this set; here they are far more common. The call rests on the fitted dose curve; in most records, active means well fitted curve in the direction sought with a large enough effect; inconclusive means small, poorly fitted or top-dose-only effect, or another doubt; inactive means no such curve, though single readings can be large; an effect the other way counts as inactive or inconclusive. Potency means the concentration at half of the fitted maximal effect.
SMILES,ATXN2 expr inh,RORg inh,S2 tox,TGFb SMAD3 inh,VP16 counter,HepG2 viability
CC(=O)Nc1cc(C(=O)NCc2ccccc2Cl)ccc1Sc1ccc(F)cc1,nt,nt,nt,0.0%,nt,-34.1%
COc1cc2[nH]c(=S)nc(NCc3cccnc3)c2cc1OC,-5.2%,0.6%,i,-2.7%,-5.5%,-8.5%
c1ccc(CSCc2cn3ccccc3n2)cc1,89.2%,12.6µM*,i,0.0%,-18.9%,0.0%
CN(C)C(=O)c1ccc(-c2nccc(N(C)Cc3ccco3)n2)cc1,nt,-17.5%,nt,nt,-7.9%,nt
CCCOc1ccc(F)cc1-c1cc(C(=O)NCc2cccc(C(F)(F)F)c2)[nH]n1,?,nt,?,?,nt,-17.7%
O=S(=O)(NCc1ccccn1)c1cc(C(F)(F)F)ccc1Cl,1.4%,7.08µM*,i,0.7%,?,-26.5%
COc1c(OC(C)=O)ccc(/C=C/c2ccc3ccccc3n2)c1[N+](=O)[O-],-40.9%,?,22.4µM*,?,?,-52.7%
O=C(Nc1cccc2ccccc12)N1N=CCC1c1ccccc1 (stereo not drawn),53.3%,16.1%,i,5.2%,-8.7%,4.8%
CCc1ccc(NC(=O)Cn2c(=O)c(-c3ccccc3NC(C)=O)nc3ccccc32)cc1,nt,nt,nt,-0.7%,nt,-13.0%
COC1=C(Nc2ccccc2OC)C(=O)c2ccccc2C1=O,-14.4%,-12.1%,i,-29.7%,-0.2%,-54.2%
CCN(CC)CCNc1ccc(CO)c2oc3cc(Cl)ccc3c(=O)c12,nt,nt,?,-11.7%,nt,-43.0%
O=C(C1CC1)N1CCc2cc(Br)cc(S(=O)(=O)N3CCN(c4ccccn4)CC3)c21,-4.9%,1.5%,i,9.6%,22.4µM*,-39.9%
CC(C)O/C(=N\S(=O)(=O)c1ccc(Cl)cc1)c1ccccc1,1.8%,-0.3%,i,17.9%,4.2%,-4.6%
C/C=N\NC(=O)COc1cc(C)ccc1C,-21.0%,12.6µM*,i,-5.6%,-1.5%,-77.2%
Cc1cccc(-n2cc(-c3ccc([N+](=O)[O-])cc3)[nH]c2=S)c1,40.1%,7.08µM*,i,-1.6%,3.98µM*,3.5%
Cc1cccc(NC(=S)N(c2ccccc2)C(C)C)c1C,-4.1%,14.1µM*,?,-23.3%,25.1µM*,-16.3%
CC1CCCCC1NC(=S)NC(=O)c1ccccc1Br (stereo not drawn),5.3%,2.82µM*,i,?,5.01µM*,-32.7%
CC(=O)c1c(C)oc2c1C(=O)c1ccccc1C2=O,?,3.98µM*,?,7.94µM*,15.8µM*,-92.0%
OCCOCCn1c(C(CO)Nc2nc(-c3cccc(Br)c3)cs2)nc2ccccc21 (stereo not drawn),-25.4%,nt,i,?,nt,-50.6%
Cc1ccc(OCCSCc2nc3ccccc3[nH]2)cc1,0.1%,-31.4%,i,-35.0%,?,-23.5%
Cc1ccc(C)c(NC(=S)NCc2ccc3[nH]c4c(c3c2)CCCC4)c1,?,2µM*,?,?,6.31µM*,-37.1%
CCOc1ccc(-c2cc3c(=O)n(Cc4nc(-c5cccc(OC)c5OC)oc4C)ccn3n2)cc1Cl,1.0%,nt,i,-23.8%,nt,-3.1%
CC[C@@]1(O)C[C@H](O[C@H]2C[C@@H](N(C)C)[C@@H](O[C@H]3C[C@@H](O)[C@@H](O[C@H]4CCC(=O)[C@@H](C)O4)[C@@H](C)O3)[C@@H](C)O2)c2c(cc3c(c2O)C(=O)c2c(O)cccc2C3=O)[C@H]1C(=O)OC,nt,0.316µM*,nt,nt,0.562µM*,nt
O=C(N/N=C\c1cccc([N+](=O)[O-])c1O)C1COc2ccccc2O1 (stereo not drawn),-5.4%,1.78µM*,i,2.6%,2µM*,-25.4%
S=c1nc(NCc2ccc3c(c2)OCO3)c2ccccc2[nH]1,-12.4%,12.6µM*,i,-3.4%,?,-10.5%
SMILES,ATXN2 expr inh,RORg inh,S2 tox,TGFb SMAD3 inh,VP16 counter,HepG2 viability
CCCS(=O)(=O)NC(=O)C1(C)CCN(C(=O)c2cc(F)ccc2C)C1 (stereo not drawn),5.8%,nt,i,4.9%,nt,-1.6%
CNC[C@@H](CC1CCCCC1)NC[C@H](CC(C)C)NCCc1cccc(C(F)(F)F)c1,14.1µM*,11.2µM*,nt,?,?,10µM*
CCNC(=O)C1(C)CCN(Cc2ccc(OC(F)(F)F)cc2)C1 (stereo not drawn),17.7%,nt,i,-7.4%,nt,-16.0%
COc1ccc(N2CCN(S(=O)(=O)c3ccc4c(c3)CC(C)N4C(C)=O)CC2)cc1 (stereo not drawn),nt,nt,nt,-23.8%,nt,-12.5%
O=C(N/N=C/C1CC=CCC1)c1ccccc1O (stereo not drawn),0.5%,11.2µM*,i,0.8%,?,-34.2%
CC(=O)c1cccc(NC(=O)C2Cc3c(-c4ccc(Cl)cc4)ccnc3O2)c1 (stereo not drawn),-37.5%,nt,?,-28.5%,nt,-31.5%
O=C(NC1CC(=O)N(c2cccc(F)c2)C1)c1ccc(Br)o1 (stereo not drawn),nt,nt,nt,?,nt,4.2%
Cc1cc(C)n(-c2nc3ccccc3nc2N2CCCCCC2)n1,4.3%,11.2µM*,i,-2.0%,-12.3%,-5.9%
COc1ccc(CNC(=O)c2ccc(-c3nc(CSc4ccccc4)c(C)o3)cc2)cc1,-9.7%,nt,i,?,nt,10µM*
Cc1cccc(/C=C/c2nc3ccccc3c(=O)[nH]2)c1,4.3%,1.8%,i,?,-11.8%,3.5%
C=CCN(CC=C)C(=S)NC(=O)/C=C/c1ccc(OC)cc1,9.9%,-21.0%,i,?,-13.2%,-14.9%
CCOc1cc(CNc2ccc(O)cc2)cc(Cl)c1OCc1ccccc1,31.6µM*,nt,22.4µM*,?,nt,-95.0%
CCCn1c(C(CO)Nc2nc(-c3cccc(Br)c3)cs2)nc2ccccc21 (stereo not drawn),?,12.6µM*,?,?,?,-113.3%
O=C(NCCN1CCOCC1)c1cnn(-c2nccc(-c3ccccc3C(F)(F)F)n2)c1C1CC1,nt,nt,i,nt,nt,nt
CCOC(=O)c1cc(-c2ccncc2)nc2c1c(C)nn2C,-0.9%,-7.8%,i,16.1%,-21.9%,-39.3%
C/C(=N\NC(=S)Nc1ccc(C(C)C)cc1)c1ccc2c(c1)OCO2,7.5%,6.31µM*,i,25.0%,?,-1.4%
Cc1ccc(C(=O)N/N=C\c2ccc(-c3ccc(Cl)c(Cl)c3)o2)cn1,?,?,?,11.2µM*,?,-96.2%
Cc1cc(C)c(NC(=S)NC(=O)c2c(Cl)c(C)nn2C)c([N+](=O)[O-])c1,-6.0%,20µM*,i,?,?,-7.1%
CCOc1cc(N2CCOCC2)c(OCC)cc1NC(=O)c1cc(S(=O)(=O)N2CCOCC2)ccc1F,-13.1%,nt,i,7.2%,nt,-7.3%

# Screening data deposited in PubChem BioAssay by National Center for Advancing Translational Sciences (NCATS).
